Experimental data as given in PubChem BioAssay AID493169 (National Center for Advancing Translational Sciences (NCATS), 2011).
Results filed as inconclusive are left out. The source made the active and inactive calls. The call rests on the fitted dose curve; in most records, active means well fitted inhibition curve with a large enough effect; inconclusive means small, poorly fitted or top-dose-only effect; inactive means flat fitted curve, though single readings scatter.
On the % scale 0 is the no-effect control and ±100 the full control effect; potency means the concentration at half of the fitted maximal effect.

Assay: CHOP2 Reporter Counterscreen Assay for Inhibitors of Ubiquitin-specific Protease USP2a;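 further: activated enterokinase alone at 50 pM in a cell-free format rather than USP2a or CHOP2; nearly all actives have a fitted effect of over 55% in size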
Conditions: purified enterokinase, fluorogenic substrate, 485/531 nm; series mostly up to 38.3 µM; activity change, negative = inhibition: at the top concentration
Summary of the method: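 Cell-free counterscreen with pre-activated enterokinase alone (50 pM final) in 20mM Tris-HCl pH 8.0, 2mM CaCl2, 2mM beta-mercaptoethanol, 0.05% CHAPS; compound preincubation 30 min RT, reporter substrate 25nM final, fluorescence read after 10 min (Ex 485/Em 531).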
For Cc1cc(N2CCOCC2)nc(SCC(=O)c2ccc(Cl)cc2)n1, the “activity change, negative = inhibition” value was 4.72% (inactive).
With O=C(CCSCc1ccc(Cl)cc1)NCCc1ccccc1 the “activity change, negative = inhibition” value was -0.319% (inactive).
In the case of Cc1ccc(O)c(CC(C)C)n1, the “activity change, negative = inhibition” value is reported as 2.61% (inactive).
With O=[N+]([O-])c1cc(-c2nnc(Nc3ccccc3)c3ccccc23)ccc1N1CCOCC1 the “activity change, negative = inhibition” value was -0.475% (inactive).
In the case of O=C(Nc1ccc(Oc2ccc(Cl)cc2)cc1)c1ncn[nH]1, the “activity change, negative = inhibition” value is reported as 4.42% (inactive).
With CC(C)c1ccc(Nc2nnc(SCC(=O)c3nnc(-c4ccccc4)o3)s2)cc1 the Potency was 5.01 µM (active).
In the case of COc1cc(/C=C/C(=O)OCC(=O)NC(=O)NCc2ccco2)ccc1OC(F)F, the “activity change, negative = inhibition” value is reported as -19.8% (inactive).
In the case of Nc1c(C(=O)Nc2ccc(Cl)cc2)oc2ccccc12, the “activity change, negative = inhibition” value is reported as -5.29% (inactive).
In the case of C#CCOCCOCCOCCNc1nc(N2CCN(C(=O)CCCCCCCCCCNC(=O)[C@@H](CCSC)n3cc(CCO)nn3)CC2)nc(N2CCN(C(=O)CCCCCCCCCCNC(=O)[C@H](CCCN=C(N)N)n3cc(C[C@@H](C)CC)nn3)CC2)n1, the Potency is reported as 2.51 µM (active).
For CCOc1ccc(C(=O)c2ccc(OCC)c(N)c2)cc1N, the “activity change, negative = inhibition” value was -1.26% (inactive).
With Cc1ccc(N(CC(=O)Nc2ccc(S(=O)(=O)N3CCOCC3)cc2)S(C)(=O)=O)cc1C the “activity change, negative = inhibition” value was 2.83% (inactive).
With CCO[C@H]1OC(C(=O)N2CCCCCCC2)=C[C@@H](c2ccc(C(F)(F)F)cc2)[C@@H]1CCCO the “activity change, negative = inhibition” value was -1.04% (inactive).
For Cc1ccc(S(=O)(=O)Nc2ccccc2-c2ccccc2NS(=O)(=O)c2ccc(C)cc2)cc1, the “activity change, negative = inhibition” value was -20.3% (inactive).
With Cc1ccc(C(=O)NCCCc2ccccc2)s1 the “activity change, negative = inhibition” value was 2.08% (inactive).
For CCOC(=O)c1sc(NC(=O)Nc2ccccc2)cc1C, the “activity change, negative = inhibition” value was 4.87% (inactive).
With Cc1ccc(S(=O)(=O)N2[C@@H](c3ccc(C(C)(C)C)cc3)C(C(=O)O)=CC[C@H]2c2ccc(Cl)cc2)cc1 the Potency was 10 µM (active).
In the case of FC(F)(F)C1=Nc2cccc3cccc(c23)N1, the “activity change, negative = inhibition” value is reported as 2.43% (inactive).
With CCOC(=O)C1=CN(Cc2cccc(F)c2)S(=O)(=O)NC1c1ccc(Br)cc1F (stereo not given) the “activity change, negative = inhibition” value was -6.87% (inactive).
In the case of O=C1CC(Nc2ccc(N3CCOCC3)cc2)C(=O)N1c1cccc(C(F)(F)F)c1 (stereo not given), the “activity change, negative = inhibition” value is reported as 0.0866% (inactive).
In the case of COc1cccc(NC(=O)Cc2ccccc2)c1, the “activity change, negative = inhibition” value is reported as 8.41% (inactive).
With COc1cc2cc(CN(CCN3CCCC3)C(=O)Nc3ccc(F)cc3)c(=O)[nH]c2cc1OC the “activity change, negative = inhibition” value was -2.32% (inactive).
For O=C(NC(=S)N1CCCc2ccccc21)c1ccc([N+](=O)[O-])cc1, the “activity change, negative = inhibition” value was 6.3% (inactive).
For COC(=O)CSc1nnc(NC(=O)C2CC(=O)N(c3ccc(F)cc3)C2)s1 (stereo not given), the Potency was 10 µM (active).
In the case of COc1c(/C=C2\SC(=Nc3ccccc3Cl)NC2=O)cccc1[N+](=O)[O-], the “activity change, negative = inhibition” value is reported as -9.15% (inactive).
With Cc1c(C(=O)NCc2c(F)cc(F)cc2F)oc2ccc(S(=O)(=O)N3CCOCC3)cc12 the “activity change, negative = inhibition” value was 0.213% (inactive).
With O=[N+]([O-])c1cc(-c2ccc(/C=N\n3cnnc3)o2)cc([N+](=O)[O-])c1 the Potency was 10 µM (active).
With CCCn1nnc(NC(=O)c2cccc(OCC(C)C)c2)n1 the “activity change, negative = inhibition” value was 2.56% (inactive).
For O=[N+]([O-])c1ccc(Sc2nnnn2-c2ccccc2)c(Cl)c1, the “activity change, negative = inhibition” value was -1.14% (inactive).
With CS(=O)(=O)c1ccc(C(=O)Nc2nc(-c3ccco3)c(-c3ccco3)s2)cc1 the “activity change, negative = inhibition” value was -26.3% (inactive).
With CCc1cc2cccc(C)c2nc1SCC(=O)N1CCN(C(=O)c2ccco2)CC1 the “activity change, negative = inhibition” value was -3.06% (inactive).
With O=C(CNC(=O)C1CCCCC1)NC1=NCCS1 the “activity change, negative = inhibition” value was 0.064% (inactive).
With COC(=O)c1c(NC(=O)c2cccnc2)sc(C)c1C the “activity change, negative = inhibition” value was 3% (inactive).
In the case of CN(C)c1cccc(C(=O)NNC(=O)C23CC4CC(CC(C4)C2)C3)c1, the “activity change, negative = inhibition” value is reported as -0.132% (inactive).
With CCOc1ccc(NC(=O)N(CCCN2CCOCC2)Cc2cccnc2)cc1 the “activity change, negative = inhibition” value was 5.89% (inactive).
In the case of CCCOc1ccc(N2C(=O)CC(NCCc3ccc(S(N)(=O)=O)cc3)C2=O)cc1 (stereo not given), the “activity change, negative = inhibition” value is reported as 0.525% (inactive).
With O=C(NN=Cc1ccc(N2CCOCC2)s1)c1ccc([N+](=O)[O-])cc1 the “activity change, negative = inhibition” value was -0.184% (inactive).
For C/C(Cn1nnc2ccccc21)=N\OC(=O)c1ccccc1C, the “activity change, negative = inhibition” value was 3.79% (inactive).
In the case of CC1=C(C(=O)OC(C)C)C(C)C(C(=O)OC(C)C)=C(C)N1, the “activity change, negative = inhibition” value is reported as 1.59% (inactive).
For CN1CCN(S(=O)(=O)c2ccc(N3CCN(S(=O)(=O)/C=C/c4ccccc4)CC3)nc2)CC1, the “activity change, negative = inhibition” value was 0.276% (inactive).
In the case of CNc1cccccc1=S, the “activity change, negative = inhibition” value is reported as -3.13% (inactive).
